# CHO-K1 Ca antag: nonselective inhibitor or artifact in parental CHO-K1 cells. ATP-induced calcium, Fluo-8 fluorescence. inhibition, % at 3 µM. 0.6% of 360,000 active;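 active = inhibition above a per-plate cutoff, the plate's mean sample inhibition plus 3 SD, cut at about 24% in these data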;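 note: 0% = DMSO plus EC80 ATP and 100% = DMSO alone without ATP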
# CHO-K1 Ca ag: counter-screen for M1 agonists: effect in parental CHO-K1 cells. Fluo-8 calcium fluorescence; scaled to maximal ATP response, vehicle zero. activation, % at 3 µM. 0.48% of 360,000 active. AID 602248, 2012; in the data active = activation above about 15%;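 note: untransfected CHO-K1 host cells lacking M1 receptor as counterscreen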
# CHRM1 agonist: human M1 muscarinic receptor agonists, primary screen, Fluo-8 calcium fluorescence, CHO-K1 cells, HTS | AID 588814, 2011 | Muscarinic acetylcholine receptor M1 (Homo sapiens), P11229 | activation, % at 3 µM | 0.33% of 360,000 active | CHO-K1 hM1, agonist mode; 0% DMSO, 100% acetylcholine EC100;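 active = activation above the run's mean compound activation plus 3 SD, cut at about 16% in these data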;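 note: peak over basal fluorescence ratio within a 140 s kinetic read after compound addition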
# Target sequence (P11229 whole entry, looked up): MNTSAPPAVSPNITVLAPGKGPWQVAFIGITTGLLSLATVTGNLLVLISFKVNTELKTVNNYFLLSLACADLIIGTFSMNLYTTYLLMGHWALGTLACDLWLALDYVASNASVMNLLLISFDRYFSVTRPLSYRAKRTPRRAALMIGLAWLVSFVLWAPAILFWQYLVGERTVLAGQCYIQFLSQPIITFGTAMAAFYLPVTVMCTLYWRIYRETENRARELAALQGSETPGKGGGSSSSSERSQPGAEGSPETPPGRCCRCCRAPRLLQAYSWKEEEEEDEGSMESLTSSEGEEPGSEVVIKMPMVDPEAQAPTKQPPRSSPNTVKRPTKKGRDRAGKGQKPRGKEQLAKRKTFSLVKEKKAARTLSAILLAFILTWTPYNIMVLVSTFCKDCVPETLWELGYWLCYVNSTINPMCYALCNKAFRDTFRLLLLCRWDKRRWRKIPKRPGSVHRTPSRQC
# CHRM1 PAM: human M1 muscarinic receptor positive allosteric modulators, primary screen, CHO-K1 cells, Fluo-8 calcium fluorescence, 1536-well; Muscarinic acetylcholine receptor M1 (Homo sapiens), P11229; CHO-K1 hM1, ACh EC20; 0% = ACh EC20, 100% = maximal ACh; activation, % at 3 µM; 0.088% of 360,000 active; in the data active = activation above about 19%, passing the limit was not always enough
# CHRM1 antagonist: human M1 muscarinic receptor antagonists, primary screen, CHO-K1 cells, Fluo-8 calcium fluorescence, 1536-well | Muscarinic acetylcholine receptor M1 (Homo sapiens), P11229 | CHO-K1 hM1, ACh EC80 antagonist | inhibition, % at 3 µM | 1.3% of 360,000 active;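 active = percent inhibition above its own plate's cutoff, namely the mean of that plate's compound wells plus 3 SD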;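 note: peak over basal fluorescence ratio during 140 s after agonist addition; 0% = ACh EC80 plus DMSO and 100% = DMSO alone without agonist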
# M1 PAM parental: nonselective calcium activators in parental CHO-K1 cells, primary screen, counter-screen for M1 PAM project, cell-based, Fluo-8 calcium fluorescence, full deck, 1536-well. AID 602247, 2012. ATP EC20; 0% at ATP EC20, 100% at ATP max. 0.02% of 360,000 active. activation, % at 3 µM;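 active = activation above the run cutoff, the mean activation of all test compounds plus 3 SD, cut at about 40% in these data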;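 note: peak over basal fluorescence ratio in a 140 s read after ATP addition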
# Active calls of the source: *. This is a sample that favours compounds with a hit; in the whole collection about 2.4% have one here.
SMILES,CHO-K1 Ca antag,CHO-K1 Ca ag,CHRM1 agonist,CHRM1 PAM,CHRM1 antagonist,M1 PAM parental
CCCCNC(=O)c1ccc2nc(CC)c(N(CCC(C)C)CCN(C)C)n2c1,1,1,22*,1,-12,8
COc1ccc(C2NC(=O)NC(C)=C2C(=O)OC2CCCCC2)cc1OC (configuration not stated),9,0,1,4,-10,8
O=C(COc1ccc2ccccc2c1)N1CCNCC1,-23,0,-3,17,-21,23
Cc1cccc(/C=N\N=C\c2cccc(C)c2)c1,8,0,-1,15,-12,-20
CCc1ccc(CN2CCC(Oc3ccc(C(=O)N4CCCCC4)cc3)CC2)cc1,-8,4,-5,-21,42*,2
COC(=O)c1c(N)sc(C(C)=O)c1C,-12,0,16*,20,0,19
COc1ccc(NC(=O)CCNC(=O)C2CCN(S(=O)(=O)c3ccc(OC)cc3)CC2)cc1,-5,1,-1,7,-5,1
CCCCCCCn1ccc(=N)cc1,-6,0,-5,-20,41,5
Cc1ccc(C(=O)NC(=S)NNC(=O)c2ccccc2)cc1,35*,20*,36*,-10,5,-32
CN(C)Cc1csc(NC(=O)Nc2ccccc2-c2ccccc2)n1,7,1,-8,-20,28*,-8
COC(=O)c1ccc(CN2CCC(Oc3ccc(C(=O)N4CCCCC4)cc3)CC2)cc1,-9,4,-4,-22,97*,22
O=C(O)CCC(CNS(=O)(=O)c1ccccc1)C(F)(F)F (configuration not stated),4,0,-3,8,-9,2
COCCN(CC1CCCN(C2Cc3ccccc3C2)C1)C(=O)CCC(N)=O (configuration not stated),-10,0,-10,-28,47*,17
O=C(NCC1CCCN(C(=O)CN2CCCCC2)C1)c1ccccc1Cl (configuration not stated),-7,2,-6,8,-8,16
Nc1ccc2nc3n(c(=O)c2c1)CCC3,26*,0,3,6,-2,-5
COc1cc(C=Cc2nnc3c4ccccc4cnn23)cc(OC)c1OC,3,2,0,7,-12,10
CCOC(=O)C1CCCN(Cc2c(C(=O)N3CCCCC3)nc3c(C)cccn23)C1 (configuration not stated),-18,4,10,4,-5,11
COCCNC(=O)C1CCCN(C(=O)c2ccc(SC(F)(F)F)cc2)CC1 (configuration not stated),-10,0,-4,2,-8,-5
Cc1nn(Cc2ccc(C(=O)Nc3ccccc3C(F)(F)F)o2)c(C)c1Br,2,2,1,-7,6,4
O=C1N(Cc2cccc(Cl)c2)C[C@@H]2C[C@@H](c3ccsc3)N3CCC[C@@]123,11,-1,-12,-30,34*,-6
Cc1ccc2cccc(NC(=S)NC(=O)c3ccn(C)n3)c2n1,-13,1,-8,-3,-18,-4
NS(=O)(=O)c1cccc(NC(=O)CC(NC(=O)c2ccccc2Cl)c2ccccc2)c1 (configuration not stated),-8,0,-4,6,-10,3
COc1ccccc1CNC(=O)Nc1nc(C(N)CCc2ccccc2)cs1 (configuration not stated),-3,4,-2,7,-14,16
O=C(NCC1CCCO1)Nc1cc(Cl)cc(Cl)c1 (configuration not stated),25*,1,1,6,6,-7
CC1(C(=O)NS(=O)(=O)c2ccc(F)cc2F)CCN1C(=O)Cc1ccccc1 (configuration not stated),5,0,-4,-6,3,-10
CCOC(=S)SCC(=O)Nc1nc(-c2ccccc2)cs1,-8,5,-6,6,-8,19
